Shown are actives, neighbours in structure and some others; about 2% of the full set was active somewhere.
Jurkat NFkB inh – inhibitors of induced NF-kB luciferase reporter, primary screen, TCR NF-kB activation inhibitor project, cell-based, luminescence, uHTS; hit rate 0.53% among 330,000; AID 435003, 2010; inhibition, % at 4 µM; Jurkat, PMA/ionomycin-induced NF-kB luciferase reporter; in the data active = inhibition above about 50%
GalR3 antagonist – GalR3 antagonists in HEK293 cells, primary screen, cell-based, fluorescence readout; HEK293 GalR3-CNG cAMP membrane potential fluorescence; galR3 body fused to GalR1 C-terminus; inhibition, % at 3 µM; AID 651719, 2012; Galanin receptor type 3 (Homo sapiens), O60755; hit rate 0.44% among 360,000;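 active = inhibition above the screen-wide average plus 3 SD, cut at about 13% in these data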;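 note: forskolin and galanin both at EC90 stimulate the cells; cAMP rise reported by CNG channel membrane potential dye signal; 0% = forskolin plus galanin with DMSO and 100% = forskolin alone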
Target sequence (O60755 1-299 limits assumed): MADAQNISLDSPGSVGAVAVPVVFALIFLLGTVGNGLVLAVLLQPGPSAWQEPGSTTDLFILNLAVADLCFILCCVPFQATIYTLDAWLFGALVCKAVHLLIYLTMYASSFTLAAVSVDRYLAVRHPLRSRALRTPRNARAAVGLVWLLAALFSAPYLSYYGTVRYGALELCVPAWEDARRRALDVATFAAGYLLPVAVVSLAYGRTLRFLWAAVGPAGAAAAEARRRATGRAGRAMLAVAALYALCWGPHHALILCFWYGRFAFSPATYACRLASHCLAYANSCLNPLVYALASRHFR
697 NFkB inh – inhibitors of PMA/ionomycin-induced NF-kB reporter, 697 cells, primary screen, B-cell NF-kB inhibitor project, cell-based, luminescence, uHTS; inhibition, % at 4 µM; AID 435022, 2010; hit rate 0.33% among 330,000; 697 B-cell NF-kB luciferase reporter, 16 h; in the data active = inhibition above about 35%
Gli-Sufu block – Gli-Sufu pathway antagonists, primary screen, luciferase luminescence, Sufu-KO-LIGHT cells, uHTS; Sufu-KO-LIGHT fibroblasts, Gli luciferase reporter luminescence; inhibition, % at 5 µM; hit rate 0.74% among 340,000; AID 588413, 2011;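 active = inhibition above about 55%, limit read from the data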;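 note: 0% = DMSO-treated cells and 100% = wells with medium but no cells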
COUP-TFII inh – NR2F2 transcriptional activity inhibitors, primary screen, cell-based, luciferase reporter, HEK293T, luminescence; inhibition, % at 8.6 µM; hit rate 0.7% among 370,000; COUP transcription factor 2 (Homo sapiens), P24468; HEK293T NGFI-A luciferase reporter;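 active = inhibition above a per-plate cutoff, mean inhibition of test wells between control levels plus 3 SD, cut at about 38% in these data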;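 note: cells cotransfected with COUP-TFII expression vector driving the NGFI-A reporter; 0% = median of COUP-TF2 test wells and 100% = reporter-only cells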
Target sequence (P24468 whole entry, looked up): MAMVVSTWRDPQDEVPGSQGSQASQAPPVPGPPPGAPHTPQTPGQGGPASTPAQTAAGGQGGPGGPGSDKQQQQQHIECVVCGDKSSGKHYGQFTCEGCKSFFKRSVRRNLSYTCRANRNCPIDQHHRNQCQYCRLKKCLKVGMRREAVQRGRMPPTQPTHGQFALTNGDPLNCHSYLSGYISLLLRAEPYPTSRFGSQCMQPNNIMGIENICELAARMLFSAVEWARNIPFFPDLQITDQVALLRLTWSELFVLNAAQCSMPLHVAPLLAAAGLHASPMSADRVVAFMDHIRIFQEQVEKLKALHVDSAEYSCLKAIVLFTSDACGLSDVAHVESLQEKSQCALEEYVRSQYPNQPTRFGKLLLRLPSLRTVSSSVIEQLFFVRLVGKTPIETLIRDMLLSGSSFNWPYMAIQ
Jurkat NFkB conf – PMA/ionomycin-induced NF-kB reporter inhibitors, Jurkat retest, confirmation, T-cell NF-kB inhibitor project, cell-based, luminescence, single concentration | shares compounds with Jurkat NFkB inh | Jurkat NF-kB luciferase, 16 h | inhibition, % at 4 µM | hit rate 27% among 2,700;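 active = inhibition reaching about 45% at 4 µM in either replicate, limit read from the data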;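 note: plate controls were PMA/ionomycin stimulated DMSO wells for no effect and unstimulated DMSO wells for full effect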
697 NFkB conf – PMA/ionomycin-induced NF-kB reporter inhibitors, 697 retest, confirmation, B-cell NF-kB inhibitor project, cell-based, luminescence, single concentration; AID 449746, 2010; inhibition, % at 4 µM; hit rate 35% among 2,000; shares compounds with 697 NFkB inh; 697 B-cell NF-kB luciferase, 16 h; in the data active = inhibition mostly above about 28%, no sharp cut-off; inactive = mostly below about 22%
Gli-Sufu confirm – Gli-SUFU pathway antagonists, confirmation, single concentration, luciferase luminescence, Sufu-KO-LIGHT cells; shares compounds with Gli-Sufu block; Gli luciferase reporter; inhibition, % at 5 µM; hit rate 40% among 2,500; AID 602428, 2012;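 active = mean inhibition at 5 µM reaching about 45%, limit read from the data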;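 note: plate controls were DMSO-treated cells for no effect and wells lacking cells for full effect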
SufuKO cytotox – cytotoxicity in Sufu-KO-LIGHT cells, confirmation, cytotoxicity control for Gli-SUFU antagonist project, cell-based, ATP luminescence, single concentration | shares compounds with Gli-Sufu block | cytotoxicity, % at 5 µM | hit rate 32% among 2,500;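 active = mean cytotoxicity at 5 µM above about 25%, limit read from the data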;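 note: cells exposed to compound overnight for roughly 16 to 18 hours; plate controls were DMSO wells with cells for no effect and medium without cells for full effect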
Wnt3a counter – Wnt3a reporter signal inhibition, confirmation, counter-screen for Gli-SUFU antagonist project, Wnt-LIGHT cells, luminescence, single concentration; shares compounds with Gli-Sufu block; Wnt3a-driven luciferase reporter; inhibition, % at 6.25 µM; hit rate 20% among 2,500; AID 651995, 2013;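 active = mean inhibition above about 25%, limit read from the data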
GalR3 antag conf – GalR3 antagonist hit confirmation, cell-based, fluorescence, triplicate. shares compounds with GalR3 antagonist. HEK293 GalR3 CNG cAMP biosensor, membrane potential fluorescence; galR3 fused to GalR1 carboxy tail; challenged with forskolin and galanin at EC90. inhibition, % at 3 µM. hit rate 59% among 1,600. AID 652245, 2013;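 active = inhibition above the primary screen's cutoff, the mean inhibition of all screened compounds plus 3 SD, cut at about 13% in these data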;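 note: 0% = forskolin plus galanin and 100% = forskolin alone with DMSO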
CNG parental – nonspecific cAMP agonists in parental HEK-CNG cells, counter-screen for GalR3 antagonist project, cell-based, fluorescence, high throughput. shares compounds with GalR3 antagonist. HEK293-CNG parental cells, cAMP membrane potential fluorescence; normalised: DMSO wells 0%, forskolin wells 100%. activation, % at 3 µM. hit rate 10% among 1,600. AID 652268, 2013; in the data active = activation above about 1.3%
VP16 Luc counter – Gal4-VP16 luciferase reporter inhibitors, counter-screen for COUP-TFII antagonist project, cell-based, luminescence, HEK293 | shares compounds with COUP-TFII inh | inhibition, % at 8.5 µM | hit rate 25% among 2,500 | AID 687007, 2013; in the data active = inhibition above about 13%
NR2F2 inh conf – NR2F2 transcriptional activity inhibitors, confirmation, cell-based, luciferase reporter, HEK293, triplicate; shares compounds with COUP-TFII inh; HEK293 NGFI-A luciferase reporter, luminescence; inhibition, % at 8.5 µM; hit rate 45% among 2,500;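 active = mean inhibition over three repeats above a set limit taken from the earlier primary screen, cut at about 38% in these data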;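 note: 100% = cells given the luciferase reporter alone without the COUP-TF2 vector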
* marks the source's active call; other numbers are inactive results.

Results for CCCCCCCCn1c2c(c(=N)c3ccccc31)CCC2 ?
Jurkat NFkB inh: 99*; GalR3 antagonist: 44*; 697 NFkB inh: 26; Gli-Sufu block: 91*; COUP-TFII inh: 90*; Jurkat NFkB conf: 69*; GalR3 antag conf: 62*; CNG parental: 11*; VP16 Luc counter: 13*; NR2F2 inh conf: 73*

How did CCCCCCCCCCn1c2c(c(=N)c3c1CCC3)CCC2 do in these assays?
Jurkat NFkB inh: 82*; GalR3 antagonist: 28*; 697 NFkB inh: 0; Gli-Sufu block: 92*; COUP-TFII inh: 81*; Jurkat NFkB conf: 75*; GalR3 antag conf: 39*; CNG parental: 24*; VP16 Luc counter: 21*; NR2F2 inh conf: 79*

How did Cc1cc(O)c(-c2cc(C(=O)Nc3cccnc3)[nH]n2)cc1C do in these assays?
Jurkat NFkB inh: -178; GalR3 antagonist: -4; 697 NFkB inh: -41; Gli-Sufu block: -82; COUP-TFII inh: -39; Jurkat NFkB conf: -114

What do the screens show for `COc1ccc(Br)cc1/C(C)=N/NC1=NCCN1`?
Jurkat NFkB inh: 67*; GalR3 antagonist: 85*; 697 NFkB inh: -29; Gli-Sufu block: 26; COUP-TFII inh: 32; Jurkat NFkB conf: 34; GalR3 antag conf: 32*; CNG parental: 2.1*

How did O=C(Nc1ccc(-c2noc(CCc3ccccc3)n2)cc1)c1ccco1 do in these assays?
Jurkat NFkB inh: -187; GalR3 antagonist: 1; 697 NFkB inh: -296; Gli-Sufu block: -77; COUP-TFII inh: -53; Jurkat NFkB conf: -84; 697 NFkB conf: -184

What do the screens show for `O=C(CSc1nnc(Cn2nnc3ccccc32)o1)N(Cc1ccc(F)cc1)c1ccccc1`?
Jurkat NFkB inh: 57*; GalR3 antagonist: 92*; 697 NFkB inh: 20; Gli-Sufu block: 68*; COUP-TFII inh: 79*; Jurkat NFkB conf: 61*; Gli-Sufu confirm: 57*; SufuKO cytotox: 45*; Wnt3a counter: 21; GalR3 antag conf: 114*; CNG parental: 0; VP16 Luc counter: 0; NR2F2 inh conf: 62*

What do the screens show for `COc1ccc(NC(=O)CN(C)CC(=O)c2[nH]c(C)c(C(C)=O)c2C)cc1`?
Jurkat NFkB inh: 15; GalR3 antagonist: -6; 697 NFkB inh: 10; Gli-Sufu block: 9; COUP-TFII inh: 7

What do the screens show for `Cc1ccccc1C(=O)Nc1ccc2c(c1)CCCN2C(=O)c1cccs1`?
Jurkat NFkB inh: -52; GalR3 antagonist: -8; 697 NFkB inh: inactive; Gli-Sufu block: -8; COUP-TFII inh: -26; 697 NFkB conf: inactive

How did Cc1cccc(C(=O)Nc2ccc3ccccc3c2)c1 do in these assays?
Jurkat NFkB inh: -178; GalR3 antagonist: -8; 697 NFkB inh: -254; Gli-Sufu block: -93; COUP-TFII inh: -28; Jurkat NFkB conf: -139; 697 NFkB conf: -259

Results for O=C(CN1C(=O)c2ccccc2S1(=O)=O)c1ccc2c(c1)OCCO2 ?
Jurkat NFkB inh: 94*; GalR3 antagonist: -6; 697 NFkB inh: 93*; Gli-Sufu block: 94*; COUP-TFII inh: 89*; Jurkat NFkB conf: 92*; 697 NFkB conf: 92*; VP16 Luc counter: 83*; NR2F2 inh conf: 99*

How did CCc1c(C)nc2ncnn2c1NCCc1ccc(OC)cc1 do in these assays?
Jurkat NFkB inh: 78*; GalR3 antagonist: 15*; 697 NFkB inh: -15; Gli-Sufu block: 62*; COUP-TFII inh: 58*; Jurkat NFkB conf: 68*; Gli-Sufu confirm: 61*; SufuKO cytotox: 39*; Wnt3a counter: 17; GalR3 antag conf: 59*; CNG parental: 0; VP16 Luc counter: 9; NR2F2 inh conf: 52*

How did CCCCCN1C=CC(=C2C(=O)c3ccccc3C2=O)C=C1 do in these assays?
Jurkat NFkB inh: 60*; GalR3 antagonist: -2; 697 NFkB inh: -18; Gli-Sufu block: 59*; COUP-TFII inh: 70*; Jurkat NFkB conf: 40; VP16 Luc counter: 48*; NR2F2 inh conf: 73*

What do the screens show for `O=C(NC1CCCCCC1)c1c2c(nc3ccccc13)CCN(Cc1ccccc1)C2`?
Jurkat NFkB inh: 0; GalR3 antagonist: 2; 697 NFkB inh: -15; Gli-Sufu block: 9; COUP-TFII inh: 12

What do the screens show for `Cc1ccc2c(c1)COc1c3ccc(C(=O)NC(C)C)cc3nn1-2`?
Jurkat NFkB inh: -120; GalR3 antagonist: -1; 697 NFkB inh: -320; Gli-Sufu block: -39; COUP-TFII inh: -23; 697 NFkB conf: -313

How did Cc1ccc(Cn2c(=O)n(Cc3ccc(C(=O)NCC4COC4)cc3)c(=O)c3ccccc32)cc1 do in these assays?
COUP-TFII inh: 5

Results for O=Nc1ccc(O)c2ncccc12 ?
Jurkat NFkB inh: 60*; GalR3 antagonist: 1; 697 NFkB inh: inactive; Gli-Sufu block: 38; COUP-TFII inh: 54*; Jurkat NFkB conf: 25; 697 NFkB conf: inactive; VP16 Luc counter: 5; NR2F2 inh conf: 41*

How did N#Cc1c(NC(=O)CSc2ncn[nH]2)sc2c1CCCCC2 do in these assays?
Jurkat NFkB inh: 63*; GalR3 antagonist: -7; 697 NFkB inh: 70*; Gli-Sufu block: 34; COUP-TFII inh: 88*; Jurkat NFkB conf: 65*; 697 NFkB conf: 59*; VP16 Luc counter: 81*; NR2F2 inh conf: 79*
